Many of the other results were omitted from the sample, so hits are more common in it than they were.
ST2 inh – blocks human ST2 binding to IL-33; actives 2.3% (n = 78,000); Q01638; AID 1259354; inhibition, % for hits at 17 µM; AlphaLISA ST2-Fc/biotin-IL-33 interaction, 1 h; in the data active = inhibition above about 30%
Target sequence (Q01638 whole entry, looked up): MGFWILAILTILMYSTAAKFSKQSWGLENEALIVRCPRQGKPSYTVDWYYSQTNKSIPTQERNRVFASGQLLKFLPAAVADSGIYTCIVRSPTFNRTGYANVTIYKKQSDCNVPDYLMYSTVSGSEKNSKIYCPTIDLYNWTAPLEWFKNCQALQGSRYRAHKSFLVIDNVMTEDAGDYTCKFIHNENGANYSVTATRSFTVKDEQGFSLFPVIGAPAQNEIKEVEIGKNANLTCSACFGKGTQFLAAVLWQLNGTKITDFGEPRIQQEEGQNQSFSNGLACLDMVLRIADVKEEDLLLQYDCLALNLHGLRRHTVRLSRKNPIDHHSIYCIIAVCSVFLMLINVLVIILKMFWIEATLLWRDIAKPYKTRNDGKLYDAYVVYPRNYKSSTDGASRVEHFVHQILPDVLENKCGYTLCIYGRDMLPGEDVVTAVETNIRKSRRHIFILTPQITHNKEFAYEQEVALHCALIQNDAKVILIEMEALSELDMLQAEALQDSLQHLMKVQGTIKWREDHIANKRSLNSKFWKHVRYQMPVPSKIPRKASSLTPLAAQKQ
* hit, by the source's call; i = inactive.

SMILES	ST2 inh
OCc1ccc(CN2CC[C@H](c3nnc(-c4ccco4)o3)C2)o1	i
O=C(O)/C=C1\NC(=O)c2ccccc21	i
CCOc1ccc(-c2nc3s/c(=C\c4ccc(C)cc4)c(=O)n3n2)cc1	i
CSc1ccc(Cl)c(C(=O)NCCOc2ccccc2F)c1	i
COC(=O)c1cccc(NC(=S)N[C@H]2CO[C@H]3[C@@H]2OC[C@H]3OC(=O)NC2CCCCC2)c1	i
Nc1ccc(Br)cc1-c1nc2ccccc2[nH]c1=O	i
CC1=C(C(=O)Nc2cc(C)ccn2)C(c2cccc(Cl)c2Cl)C2=C(CCCC2=O)N1 (configuration not stated)	i
O=C(O)c1cccc(Nc2nc(-c3cccs3)cs2)c1	i
COc1cc(C(=O)Nc2c3c(nn2C(C)(C)C)CS(=O)C3)cc(OC)c1OC (configuration not stated)	i
CCCCOc1ccc(OCCCC)c2c1nc(-c1ccccc1NC)c(=O)n2C	69.0%*
O=S(=O)(Cc1ccccc1)c1ccc(Cl)cc1	i
Cc1cccc(C(=O)Nc2cccc(OCc3cc(=O)n4ccc(C)cc4n3)c2)c1	i
O=C1C(Nc2ccc(O)cc2)=CC(=NS(=O)(=O)c2cccs2)c2ccccc21	88.0%*
COc1ccc2cc3cc(C(=O)Nc4ccc(OC)c(Cl)c4)sc3nc2c1	38.0%*
Cc1ccc(CNC(=O)c2ccc3c(Cl)c4c(nc3c2)CCCC4)o1	i
CC(C)(O)C#Cc1ccc(C(=O)NCc2cc(-c3ccco3)on2)cc1	i
O=C1CC(c2cccs2)CC2=C1C(c1cccc([N+](=O)[O-])c1)Nc1ccccc1N2 (configuration not stated)	i
COC(=O)C1C(=O)C2=C(CC1C)NC(C)=C(C(=O)OC1CCCCC1)C2c1cccc(Cl)c1 (configuration not stated)	i
CC(C)N1CCN(Cc2cccc(OCC(O)CN3CCOCC3)c2)CC1 (configuration not stated)	i
COc1ccc(CN(CCC(c2ccccc2)C2CCOC(C)(C)C2)C(C)=O)cc1OC (configuration not stated)	i
COc1ccc2c(=O)c(Oc3ccc(C(=O)O)cc3)coc2c1	i
Cc1cc(NC(=O)CSCC(=O)N=c2sc3ccccc3n2C)no1	i
O=C(O)c1ccccc1N1C(=O)C2C3CC(C(Br)C3Br)C2C1=O (configuration not stated)	i
FC(F)(F)c1ccc(N2CCN(Cc3ccccc3)CC2)nc1	i
CCCC(=O)Nc1c2c(nn1-c1ccc(C)cc1)CSC2	i
SMILES	ST2 inh
Cn1c(=O)c2c(-c3ccccc3)n(N)cc2n(C)c1=O	i
COCCc1nc2ccc(C(=O)NCc3cc4cc(OC)ccc4[nH]3)cc2o1	i
COc1cc(C=O)cc(Cl)c1OCc1ccc(Br)cc1	i
O=C1C(Br)=C(Br)C(=O)c2ccccc21	i
COc1ccc(C2CC(c3cccs3)=NN2C(C)=O)cc1 (configuration not stated)	i
CCOc1ccc(NC(=O)c2ccccc2Br)c([N+](=O)[O-])c1	36.0%*
O=C1NC(=Nc2ccccc2Cl)S/C1=C/c1cc2c(cc1Cl)OCO2	31.0%*
CCOc1ccc(NC2=CC(=NS(=O)(=O)c3ccc(OC)cc3)c3ccccc3C2=O)cc1	94.0%*
CCn1cnc2cc(NCc3cccs3)ccc21	i
Cc1ccc(NC(=O)C2C(C=C(Cl)Cl)C2(C)C)c(C)c1 (configuration not stated)	i
CCCCC1(C)OC(=O)C(=Cc2ccc(Br)o2)C(=O)O1 (configuration not stated)	73.0%*
COc1cc(OC)c(-c2c(-c3ccccc3)ncn2CC2CNCCO2)cc1OC (configuration not stated)	i
COc1ccc(/C=C2\N=C(c3cccc([N+](=O)[O-])c3)OC2=O)cc1	i
O=C(CCn1ccc(=O)[nH]c1=O)N1CC(c2ccccn2)C1	i
CCNc1nc(NCC)n2c(SCC(=O)c3ccccc3OC(F)F)nnc2n1	i
CCN(c1ccccc1)S(=O)(=O)c1ccc(OC)c(OC)c1	i
COc1ccc2nc(Cl)c(Cl)nc2c1	i
NC(=O)c1ccc(NS(=O)(=O)c2cccs2)cc1	i
COc1cccc(C(=O)Nc2cccc(OCc3cc(=O)n4ccc(C)cc4n3)c2)c1	i
Cc1c(C=O)c2ccccc2n1CC(=O)N1CCCc2ccccc21	i
Cc1cc(C)[n+]2c(c1C#N)SCC2C(Br)c1ccccc1 (configuration not stated)	58.0%*
COc1cc(C(=O)Nc2nc3ccccc3s2)cc(OC)c1OC	i
COc1ccc(-c2csc(/C(C#N)=C/c3ccccc3OC)n2)cc1	40.0%*
Cn1c(=O)c2c(nc(Br)n2Cc2ccc(F)cc2)n(C)c1=O	i
Cc1[nH]nc(SCC(=O)N2C(C)CCCC2C)c1[N+](=O)[O-] (configuration not stated)	i
SMILES	ST2 inh
COc1ccc(C)cc1NC(=O)NCC1CCN(C2CCOCC2)C1 (configuration not stated)	i
COc1cccc(Nc2ncnc3sc4c(c23)CCCC4)c1	i
Cc1n[nH]c(=O)n1-c1ccc2ccccc2c1	i
COc1cc(OC)c(C=Nc2cc([N+](=O)[O-])ccc2C)cc1Br	i
COc1ccc(/C=C2\N=C(c3ccccc3C)OC2=O)cc1	i
C=CCNC(=O)N[C@H]1[C@H](O)[C@@H](N2CCN(c3ccccc3OC)CC2)[C@@H]2OC[C@H]1O2	i
N#C/C(=C/C=C/c1ccccc1)c1nc(-c2cccs2)cs1	60.0%*
Cc1cccc(-c2cc(N3CCN(S(=O)(=O)c4ccc(C(C)C)cc4)CC3)ncn2)c1	i
Cc1ccc2c(C)nc(N3CCCC(NCc4ccccc4)CC3)nc2c1 (configuration not stated)	i
CCOc1ccc(C2Oc3c(cc(Br)cc3OC)C=C2[N+](=O)[O-])cc1OC (configuration not stated)	36.0%*
Oc1c(Cl)cc(Br)cc1C=Nc1ccccc1	i
COc1ccc(C(=O)NCC(=O)O)cc1	i
CN1CCN2CCN(C(=O)CCOc3ccccc3)CC2C1=O (configuration not stated)	i
O=C1CC(c2cccs2)CC2=C1C(c1cccc(F)c1)Nc1ccccc1N2 (configuration not stated)	30.0%*
Cc1c(C(=O)N2CCN(C)CC2)oc2ccc(S(=O)(=O)N3CCCC3)cc12	i
Cc1cc(N2CCN(C)CC2)nc2ccc(NC(=O)CCC(=O)N3CCC(C)CC3)cc12	i
O=C(NCc1ccco1)c1cccn2c(=O)c3cc4ccccc4cc3nc12	i
COC(=NS(=O)(=O)c1ccc(Cl)cc1)c1ccccc1	i
CCOc1ccc(S(=O)(=O)Nc2nc3ccccc3s2)c2cccnc12	i
OCCC1CN(Cc2cccn2-c2cccnc2)CCN1CC1CCCCC1 (configuration not stated)	i
Cc1ccc(C)c(CN2C(=O)CSc3ccc(C(=O)NC4CC4)cc32)c1	i
CCOc1cc(OCC)cc(C(=O)Nc2cccc(-c3nc4ncccc4o3)c2)c1	i
CCn1c(C)nnc1SCCn1cc(-c2cccc(O)c2)nn1	i
Cc1cccc2oc(-c3cc(N=Cc4cc([N+](=O)[O-])ccc4O)ccc3O)nc12	32.0%*
c1ccc2c(-c3cc(NC4CCNCC4)nc4[nH]ccc34)n[nH]c2c1	46.0%*
